Screening data from PubChem BioAssay.
Sampled rows, rich in hits. Any-hit rate of the full collection: about 5.7%.
KB-V1 cytotox = qHTS assay for MDR1-selective chemotherapeutics: Primary screen using the drug-selected MDR subline cells KB-V1; KB-V1 MDR cells viability, CellTiter-Glo, 72 h; Potency, µM (highest dose often 46.1 µM), usual class: cytotoxic; hit rate 3.4% among 400,000; note: potency is the fitted concentration of half-maximal effect; nearly all actives have a fitted effect of over 60% in size
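KB-V1 cells (P-gp-expressing MDR subline of KB-3-1) in phenol-red-free DMEM with 10% FBS were exposed to library compounds over a concentration series for 72 h at 37 degrees C. Viability read by CellTiter-Glo luminescence; concentration-effect curves fitted after normalization.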
Nrf2 block = Nrf2 qHTS screen for inhibitors. Potency, µM (doses to about 46 µM), for inactives: at the top dose activity change, negative = inhibition, hits mostly inhibitors. A549 ARE-Fluc reporter, luciferase luminescence, 18-24 h. hit rate 2.1% among 360,000; note: potency is the fitted concentration of half-maximal effect; nearly all actives have a fitted effect of over 60% in size
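Concentration-response testing used A549 ARE_Fluc cells at 5000 cells/well. Following an 18-24 h compound incubation, viability was read by fluorescence (Ex 405/Em 525) and luciferase output by luminescence.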
KB-3-1 cytotox = qHTS assay for MDR1-selective chemotherapeutics: Primary screen using the parental adenocarcinoma cell KB-3-1. KB-3-1 viability, CellTiter-Glo ATP luminescence, 72 h. Potency, µM (series often up to 46.1 µM), most hits filed as cytotoxic. hit rate 1.4% among 400,000; note: potency is the fitted concentration of half-maximal effect; nearly all actives have a fitted effect of over 60% in size
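Multi-concentration cytotoxicity screen in KB-3-1 cells grown in DMEM lacking phenol red with 10% FBS. After 72 h at 37 °C with compound, ATP-dependent luminescence was recorded.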
A549 viability = Nrf2 qHTS screen for inhibitors: counterscreen for cytotoxicity. A549 ARE-Fluc cells, CellTiter-Fluor viability, 18-24 h. Potency, µM (doses to about 46 µM), for inactives: top-dose activity change, negative = cytotoxicity, most hits filed as inhibitors. hit rate 0.16% among 390,000. AID 504648, 2011; note: potency is the fitted concentration of half-maximal effect
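A549 ARE_Fluc cells in 5% FBS OPTI-MEM were exposed to compounds in concentration-response for 18-24 h at 37 deg C. Viability was read by CellTiter-Fluor fluorescence (Ex 405/Em 525) after 30 min, before the luciferase read.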
Giardia killer = Small Molecules that selectively kill Giardia lamblia: qHTS | Giardia lamblia trophozoite viability | activity change, % at 7.66 µM, hits read low | hit rate 0.15% among 340,000; in the data active = activity change below about -80%; inconclusive = between about -30% and that limit;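 note: parasites exposed to compound for two days anaerobically before the ATP read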
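Viability, read as ATP luminescence: trophozoites at 100 cells/well, compound added, 48 hrs anaerobic at 37 deg C, then 15-30 min room-temperature development before reading.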
PI4K2A block = qHTS for small molecular inhibitors of PI4K2A | Phosphatidylinositol 4-kinase type 2-alpha (Homo sapiens), Q9BTU6 | purified PI4K2A, ADP-Glo luminescence, 1 h; active compounds read low | activity change, negative = inhibition, % at 76.9 µM | hit rate 0.13% among 420,000 | AID 1346378, 2018; in the data active = activity change below about -50%; inconclusive = mostly about -30% to -49%;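 note: -100% = wells without enzyme as full effect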
Target sequence (Q9BTU6 whole entry, looked up): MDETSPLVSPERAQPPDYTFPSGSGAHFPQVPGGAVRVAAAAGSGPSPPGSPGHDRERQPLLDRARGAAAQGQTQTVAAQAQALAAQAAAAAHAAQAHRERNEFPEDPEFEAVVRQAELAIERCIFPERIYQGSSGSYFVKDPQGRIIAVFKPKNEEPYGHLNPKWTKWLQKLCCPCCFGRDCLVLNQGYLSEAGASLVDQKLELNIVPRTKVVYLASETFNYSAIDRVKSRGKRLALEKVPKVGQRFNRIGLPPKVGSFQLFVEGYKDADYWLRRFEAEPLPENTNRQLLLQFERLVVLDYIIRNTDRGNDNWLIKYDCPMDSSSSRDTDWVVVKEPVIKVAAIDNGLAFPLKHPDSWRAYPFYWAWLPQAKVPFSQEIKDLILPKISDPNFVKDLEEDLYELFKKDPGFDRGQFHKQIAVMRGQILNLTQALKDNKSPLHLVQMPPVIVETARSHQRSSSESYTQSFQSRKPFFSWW
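Compounds are screened against recombinant PI4K2A using PI as substrate and ATP, the latter dispensed at 300 microM. Reactions run one hour at ambient temperature before ADP-Glo detection; full inhibition defined by wells lacking enzyme.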
* hit, by the source's call; i = inactive; ? = inconclusive; / = not tested or not shown. Unless noted, calls come from the whole dose curve; as a rule, active = well fitted curve in the direction sought with a large enough effect; inconclusive = small, poorly fitted or top-dose-only effect, or another doubt; inactive = no such curve, though single readings can be large; an effect the other way counts as inactive or inconclusive. Unless noted, % is set by controls: 0 for no effect and ±100 for the full control effect.

SMILES	KB-V1 cytotox	Nrf2 block	KB-3-1 cytotox	A549 viability	Giardia killer	PI4K2A block
COc1ccc(/C=C2\CCc3ccccc3C2=O)cc1Cn1nc(C)cc1C	18µM*	?	?	-7%	-8	3
COc1ccc(N2CCn3c2nc2c3c(=O)n(CCCc3ccccc3)c(=O)n2C)c(OC)c1	9.2µM*	?	?	-21%	-6	0
COc1ccc(Nc2ncnc3scc(-c4ccc(F)cc4)c23)cc1	?	/	i	23%	/	-1
CCCc1cc(=O)[nH]c(SCC(=O)c2cc(C)n(CC(F)(F)F)c2C)n1	16µM*	-5%	i	-15%	16	-1
CC(=O)NC(c1ccc(Cl)cc1Cl)c1ccc2cccnc2c1O (stereo not drawn)	i	?	?	-18%	1	1
CC(C)C(=O)NC(C)C(c1cccs1)N1CCN(c2ccccc2)CC1 (stereo not drawn)	13µM*	-11%	i	-5%	-3	4
COc1ccc(/C=C/S(=O)(=O)NC2CCCC2)c(CNC(=O)OC(C)(C)C)c1	/	/	/	/	/	-4
COc1ccc(NC(=O)CC2C(=O)N(c3ccc(C)cc3)C(=O)N2Cc2ccc3c(c2)OCO3)cc1 (stereo not drawn)	i	8%	i	3%	/	1
CCCn1c(=O)c(C(=O)NNC(=O)c2ccccc2Cl)c(O)c2ccccc21	9.2µM*	?	?	?	-17	0
CCOc1cc(CNCCSc2nnnn2C)ccc1OCc1ccc(Cl)cc1Cl	?	-27%	i	?	/	0
O=S(=O)(c1ccccc1)N(Cc1nc(-c2ccccc2)no1)C1CCCCC1	10µM*	/	26µM*	4%	7	-6
COC(=O)[C@]12C[C@H](CC(=O)NCCCCc3ccccc3)C(=O)N(Cc3cccc4ccccc34)C1=C[C@H](C1CCCC1)O[C@@H]2C	/	/	/	/	/	-1
COCCn1cnc2cc(C)c(C)cc21	i	-10%	i	-8%	0	16
COc1cc(-c2nnc(-c3ccccc3)o2)cc(OC)c1OC	9.2µM*	-4%	i	1%	-12	-3
COc1ccccc1CNC(=O)[C@H](C)N1C(=O)N2CCc3c([nH]c4ccccc34)[C@@]2(C)C1=O	i	23µM*	?	?	-3	-4
COc1cc2c(cc1OC)C(COc1ccccc1OC)N(C(=O)COc1ccc(Cl)cc1)CC2 (stereo not drawn)	21µM*	/	i	-1%	/	-2
CC(C)(C)c1ccc(C(=O)Nc2ccc(-c3nc4ccccc4[nH]3)cc2)cc1	i	/	i	/	/	/
Cc1ccc(S(=O)(=O)Nc2cccc3ccc[n+](C)c23)cc1	/	-6%	/	-7%	/	/
COc1ccc(N2CCN(C(=O)Cc3nn(C)c(=O)c4ccccc34)CC2)cc1	15µM*	-18%	i	12%	-26	3
CC1=C(c2ccc(C(C)C)cc2)S(=O)(=O)NC1=NCCCN1CCN(c2ccccc2F)CC1	/	1%	/	11%	/	-8
O=c1oc2cc(Oc3c([N+](=O)[O-])cc(C(F)(F)F)cc3[N+](=O)[O-])ccc2c2c1CCCC2	?	?	?	-14%	5	10
COc1cc(/C=N/N=C/c2cc(OC)c(O)c(OC)c2)cc(OC)c1O	i	-5%	i	0%	-15	-1
CNC(=O)c1ccc(Nc2nc(-c3ccccc3)nc3ccccc23)cc1	?	23µM*	i	-24%	17	0
CC1(C)Oc2ccc(C(=O)N3CCCC3)cc2NC1=O	/	/	/	/	/	6
O=C(CCN1C(=O)/C(=C/c2ccccc2)SC1=S)N1CCCCCC1	?	21µM*	?	?	-19	6
CCOC(=O)/C(=N/Nc1ccccc1)N1CCCc2ccccc21	16µM*	-4%	i	-2%	-1	4
